Assay [1] can be described thus: P-glycoprotein substrates identified in KB-8-5-11 adenocarcinoma cell line, qHTS therapeutic library screen (AID 1346987). Also: nearly all actives have a fitted effect of over 65% in size. As to activity change, negative = cytotoxicity: % is scaled to controls: 0 for no effect and ±100 for the full control effect. The method in brief: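 Human cervical adenocarcinoma KB-8-5-11 cells, selected in colchicine to over-express P-gp and assayed without it, were exposed for 72 h to titrated compounds. An ATP-based luminescent viability signal gave AC50.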
(In qHTS, concentration-response curves come from the screen itself.)

Assay [2] has as its target Calcium and integrin-binding protein 1 (Homo sapiens) (UniProt Q99828). Description: Primary qHTS for Identification of Calcium Integrin Binding Protein 1 (CIB1) Competitor (AID 1508620). Also: top concentration of the series differs between compounds; % is scaled to controls: 0 for no effect and ±100 for the full control effect. The method in brief: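 Fluorescence polarization competition: GST-tagged CIB1 (1 uM final) preincubated with compound 15 min at room temperature, then FITC-labelled alphaIIb peptide (100 nM final) added. After 15 min at room temperature, polarization read at Ex 480/Em 540.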

In assay [3] the target is Phospholipid hydroperoxide glutathione peroxidase GPX4 (Homo sapiens) (UniProt P36969). Description: Primary qHTS Assay for Inhibitors of Recombinant Selenoprotein Glutathione Peroxidase 4 (GPX4) (AID 1845192). Also: % is scaled to controls: 0 for no effect and ±100 for the full control effect; nearly all actives have a fitted effect of over 65% in size. The method in brief:
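Steps: GPX4 plus compound, 30 min RT; add GR/GSH/NADPH master mix; start with cumene hydroperoxide; read 340/450 nm fluorescence at 0 and 15 min. Finals were 200 nM GPX4, 1 mM GSH, 0.5 mM CHP, 0.5 mM NADPH, 100 nM GR.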

For assay [4], the target named is Luciferin 4-monooxygenase (Photinus pyralis) (UniProt P08659). Description: Primary firefly luciferase (FLuc) qHTS assay for identification of artifact compounds. (AID 1845220). Also: nearly all actives have a fitted effect of over 60% in size.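 As to activity change, negative = inhibition: plate controls were DMSO vehicle for no effect and no enzyme for full effect.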 Particulars: outcome: dose series up to 54.1 µM unless noted. The method in brief:
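Titrated compounds were incubated 15 min at RT, protected from light, with luciferin and ATP at 10 uM; reaction started with 10 nM FLuc, luminescence imaged at 5 min, and concentration-response fitted by Hill equation.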

Assay [5] has as its system CRL-7250. Description: Cytotoxic Profiling of Annotated Libraries Using Quantitative High-Throughput Screening (AID 1296008). Also: nearly all actives have a fitted effect of over 60% in size. Also: potency is read from the fitted curve at half-maximal effect. As to max response: % is scaled to controls: 0 for no effect and ±100 for the full control effect. The conditions noted are these: Five cell lines viability, CellTiter-Glo ATP luminescence, 48-72 h; max response: active compounds read low. The essentials:
(§1)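 Cells exposed to compounds for 48 or 72 hr at 37 degrees Celsius. Viability read as ATP-coupled luminescence with CellTiter-Glo after 10 min at room temperature.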
(In ATP-based viability assays light output follows the ATP content of the culture.)

The test system of assay [6] is HaCat. The description is as above. The conditions noted are these: Five cell lines viability, CellTiter-Glo ATP luminescence, 48-72 h; max response: active compounds read low. The method in brief:
as §1

Assay [7] has as its system NIH3T3. Described as above. The conditions noted are these: Five cell lines viability, CellTiter-Glo ATP luminescence, 48-72 h; max response: active compounds read low. The essentials:
as §1

The test system of assay [8] is C33A. Nature of the assay: Primary qHTS to identify gynecologic anti-cancer compounds using libraries of approved drugs and bioactive compounds (AID 1345084). Also: % is scaled to controls: 0 for no effect and ±100 for the full control effect; nearly all actives have a fitted effect of over 55% in size. The conditions noted are these: Gynecologic cancer cell panel viability, ATPlite luminescence, 48 h; series mostly up to 57.5 µM. The method in brief:
(§2)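 In this quantitative HTS, cell killing is estimated from loss of ATP-dependent luciferase light. Cells see five compound concentrations over a 48 h exposure.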

Assay [9] relates to CAOV3. The assay is described as above. Particulars: Gynecologic cancer cell panel viability, ATPlite luminescence, 48 h; series mostly up to 57.5 µM. The essentials:
as §2

The test system of assay [10] is CASKI. Described as above. Particulars: Gynecologic cancer cell panel viability, ATPlite luminescence, 48 h; series mostly up to 57.5 µM. The method in brief: as §2
Assay [11] concerns Es-2. The description is as above. Particulars: Gynecologic cancer cell panel viability, ATPlite luminescence, 48 h; series mostly up to 57.5 µM. The method in brief: as §2
The test system of assay [12] is Hek293T. Described as above. The conditions noted are these: Gynecologic cancer cell panel viability, ATPlite luminescence, 48 h, control line for the selectivity index; series mostly up to 57.5 µM. The essentials: as §2
The subject of assay [13] is JEG-3. Described as above. Particulars: Gynecologic cancer cell panel viability, ATPlite luminescence, 48 h; series mostly up to 57.5 µM. The essentials:
as §2

For assay [14], the system named is OV90. Described as above. The conditions noted are these: Gynecologic cancer cell panel viability, ATPlite luminescence, 48 h; series mostly up to 57.5 µM. The essentials:
as §2

For assay [15], the system named is PA-1. The assay is described as above. The conditions noted are these: Gynecologic cancer cell panel viability, ATPlite luminescence, 48 h; series mostly up to 57.5 µM. The essentials: as §2
Assay [16] concerns Tov-21-G. Described as above. The conditions noted are these: Gynecologic cancer cell panel viability, ATPlite luminescence, 48 h; series mostly up to 57.5 µM. The essentials:
as §2

Assay [17] deals with Tov112D. The assay is described as above. Particulars: Gynecologic cancer cell panel viability, ATPlite luminescence, 48 h; series mostly up to 57.5 µM. The method in brief:
as §2

Assay [18] in a line: Primary qHTS for inhibitors of nuclear receptor binding SET domain protein 2 (NSD2) in an isogenic RCH-ACV NSD2 p.E1099K mutant (9B) (AID 1645876). Also: nearly all actives have a fitted effect of over 70% in size. Also: potency is read from the fitted curve at half-maximal effect.
Assay [19] relates to Nanoluciferase (engineered Oplophorus gracilirostris luciferase). Description: Primary Nanoluciferase (NLuc) qHTS assay for identification of artifact compounds. (AID 1845222).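 Also: NLuc secreted into diluted conditioned medium of S16 cells; 0% = DMSO and -100% = no enzyme.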 The essentials:
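qHTS format, against NLuc in S16 cell-conditioned medium. Nano-Glo substrate 1:100 was added after 15 min at room temperature. Luminescence was taken after a further 5 min.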

The test system of assay [20] is HEK293. Description: Cytotoxic Profiling of Annotated Libraries Using Quantitative High-Throughput Screening (AID 1296008). Also: nearly all actives have a fitted effect of over 60% in size. Also: potency is read from the fitted curve at half-maximal effect. As to max response: % is scaled to controls: 0 for no effect and ±100 for the full control effect. Particulars: Five cell lines viability, CellTiter-Glo ATP luminescence, 48-72 h; max response: active compounds read low. The method in brief:
as §1

The structures appear in SMILES notation. A number with no mark means an inactive call. Results filed as inconclusive are left out. Active and inactive are the calls of the source. Calls follow the shape of the dose curve; as a rule, active = well fitted curve in the direction sought with a large enough effect; inconclusive = small, poorly fitted or top-dose-only effect, or another doubt; inactive = no such curve, though single readings can be large; an effect the other way counts as inactive or inconclusive.

Phospholipid hydroperoxide glutathione peroxidase GPX4 (Homo sapiens), sequence (P36969 whole entry, looked up): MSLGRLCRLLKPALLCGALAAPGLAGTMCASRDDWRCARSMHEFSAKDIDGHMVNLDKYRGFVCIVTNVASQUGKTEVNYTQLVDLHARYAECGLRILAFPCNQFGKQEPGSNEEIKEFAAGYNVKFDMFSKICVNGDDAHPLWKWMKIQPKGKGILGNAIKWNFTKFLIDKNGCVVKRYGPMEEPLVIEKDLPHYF
Calcium and integrin-binding protein 1 (Homo sapiens), sequence (Q99828 whole entry, looked up): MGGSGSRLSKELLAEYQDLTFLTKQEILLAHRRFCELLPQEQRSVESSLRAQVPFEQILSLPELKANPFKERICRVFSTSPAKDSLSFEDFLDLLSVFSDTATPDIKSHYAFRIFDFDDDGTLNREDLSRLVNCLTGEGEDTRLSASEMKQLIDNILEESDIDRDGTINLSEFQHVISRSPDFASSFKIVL

`COc1ccc2c(c1)c(CCN(C)C)cn2S(=O)(=O)c1ccccc1`: the Potency entry in [1], in assay [2], in [3], in assay [8], in [9] and in [10] was “inactive” in each case. Also, the Potency entry in [11], in assay [12], in assay [13], in assay [14], in assay [15] and in [16] was “inactive” throughout. In assay [17], the Potency result was “inactive”. Also, the call in assay [4], in assay [6] and in assay [7] was inactive. The max response in [5] is 1.29%.
For the compound `CN1CCCCC1Cn1cc(C(=O)c2cc([N+](=O)[O-])ccc2I)c2ccccc21` (centres undefined), the Potency entry in assay [18], in assay [3], in assay [19], in [8], in [9] and in [10] was “inactive” in each case. Moreover, the Potency entry in assay [11], in assay [12], in assay [13], in assay [14], in assay [15] and in [16] was “inactive” each time. For the same compound, the Potency result in [17] was “inactive”. Besides, the outcome in [4], in assay [6] and in [7] was inactive. The max response in assay [5] was 2.06%.
Take `C[C@]12CC[C@H](O)C[C@@H]1CC[C@@H]1[C@@H]2CC[C@]2(C)C(=O)CC[C@@H]12`: the Potency result in assay [1], in assay [2], in assay [18], in [3], in [19] and in assay [8] was “inactive” in each case. In addition, the Potency entry in assay [9], in assay [10], in assay [11], in [12], in [13] and in assay [14] was “inactive” each time. Besides, the Potency entry in assay [15], in [16] and in assay [17] was “inactive” each time. The outcome in [4] was inactive. Besides, the max response in assay [5] was -5.26%; in assay [20], -15.1%; in assay [7], -0.109%.
Take `C/C=C(\C)C(=O)OC1CC2C(CC=C3CC(OC4CC(OC)C(OC5CC(OC)C(OC6CC(OC)C(OC7CC(OC)C(O)C(C)O7)C(C)O6)C(C)O5)C(C)O4)CCC32C)C2(O)CCC(C(C)=O)C12C` (centres undefined): the outcome in assay [1] was “inactive [at 9.29 µM]”. The Potency entry in assay [2] and in assay [3] was “inactive” in each case. The activity change, negative = inhibition in assay [4] is 3.09% [at 11.6 µM]. For the same compound, in [19], the activity, negative = inhibition was 1.71% [at 11.6 µM]. The max response in assay [5] was -2.08%. Moreover, the outcome in assay [6] and in [7] was inactive. The activity change, negative = cytotoxicity in [8] is -3.2% [at 11.6 µM]; in assay [9], 3.23% [at 11.6 µM]; in [10], -11.1% [at 11.6 µM]; in assay [11], -0.231% [at 11.6 µM]; in assay [12], -2.97% [at 11.6 µM]; in assay [13], -3.8% [at 11.6 µM]. For the same compound, the activity change, negative = cytotoxicity is -21.5% [at 11.6 µM] in assay [14], -6.71% [at 11.6 µM] in assay [15], 1.18% [at 11.6 µM] in assay [16] and -0.393% [at 11.6 µM] in assay [17].
As for `COc1cc(C(=O)N2CC[C@@H](O)[C@@H](N)C2)cc2nc(-c3cc4ccccc4n3CC3CC3)n(C)c12`, the Potency result in assay [2] and in [3] was “inactive” each time. In addition, the Potency in assay [18] is 20.9 µM (active); in [5], 20.9 µM (active); in [20] it was 14.8 µM (active).
Turning to `CC12CCC3C(C1)c1c(cc(O)c(C(=O)c4ccccc4)c1OC3(C)C)O2` (centres undefined), the Potency entry in [1], in [2], in assay [18], in assay [3], in assay [8] and in assay [9] was “inactive” each time. Also, the Potency result in assay [10], in [11], in assay [12], in assay [13], in assay [14] and in assay [15] was “inactive” in each case. Also, the Potency entry in assay [16] and in assay [17] was “inactive” each time. Moreover, the compound was called inactive in assay [4] and in assay [5]. The max response is -1.85% in assay [6] and 3.12% in [7].

(Values after PubChem BioAssay (NCATS).)
